Rows were chosen to be rich in hits. Some 6.6% of all compounds tested hit in one or more screens of this group.
GDH-TPI inh = GDH-TPI coupling enzyme inhibitors, primary screen, artefact control for M. tuberculosis FBA inhibitor project, biochemical, absorbance, full deck; GDH-TPI coupled enzyme counterscreen, NADH absorbance; inhibition, % at 4.8 µM; 360,000 compounds, 1.2% hits; in the data active means inhibition above about 30%;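 further: 0% = DMSO wells and 100% = wells lacking the enzyme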
BoNT F protease = BoNT/F light chain protease inhibitors, primary screen, biochemical, flow cytometry, MLPCN library | 360,000 compounds, 0.22% hits | inhibition, % at 10 µM | Multiplex microsphere protease cleavage assay | AID 588497, 2011 | Botulinum neurotoxin type F light chain protease (Clostridium botulinum); in the data active means inhibition above about 35%, passing the limit was not always enough; inconclusive means no clear call, values can overlap the other calls; further: plate controls were buffer without enzyme for full effect and enzyme alone for no effect
Anthrax LF inh2 = Bacillus anthracis LF protease inhibitors, primary screen, biochemical, multiplex microsphere, MLPCN library; inhibition, % at 10 µM; multiplex microsphere protease cleavage assay; Lethal factor (Bacillus anthracis), P15917; AID 588501, 2011; 360,000 compounds, 0.12% hits; further: plate controls were buffer without enzyme for full effect and enzyme alone for no effect
Autofluor counter = compound fluorescence in toxin protease inhibitor counterscreen | compound autofluorescence counterscreen, microsphere flow cytometry; hits give high values | fluorescence intensity (no concentration beside the values) | 360,000 compounds, 3.1% hits | AID 624483; in the data active means fluorescence intensity above about 16000; inconclusive means no clear call, values can overlap the other calls
BoNT A protease = BoNT/A light chain protease inhibitors, primary screen, biochemical, flow cytometry, MLPCN library | inhibition, % at 10 µM | multiplex microsphere protease substrate cleavage | AID 588499, 2011 | 360,000 compounds, 0.17% hits; further: plate controls were buffer without enzyme for full effect and enzyme alone for no effect
FBA Mtb inh = Mtb FBA enzyme inhibitors, primary screen, biochemical, fluorescence, strain H37Rv. purified M. tuberculosis FBA, fluorescence read-out. inhibition, % at 1 µM. 360,000 compounds, 2.3% hits; in the data active means inhibition above about 27%;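 further: 0% = vehicle and 100% = reference inhibitor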
Target sequence (P9WQA3 whole entry, looked up): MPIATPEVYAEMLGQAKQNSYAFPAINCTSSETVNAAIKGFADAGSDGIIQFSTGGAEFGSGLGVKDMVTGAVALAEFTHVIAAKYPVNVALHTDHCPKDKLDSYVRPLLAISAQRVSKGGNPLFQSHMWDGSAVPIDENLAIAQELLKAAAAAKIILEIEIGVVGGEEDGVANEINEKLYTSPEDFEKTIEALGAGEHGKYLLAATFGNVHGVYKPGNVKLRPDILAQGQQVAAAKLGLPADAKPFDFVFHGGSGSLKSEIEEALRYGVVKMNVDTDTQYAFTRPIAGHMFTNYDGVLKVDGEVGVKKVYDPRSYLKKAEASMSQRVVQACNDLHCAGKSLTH
The depositor's hits bear a star. Unless noted, no stated cut-off is given here; in the data, active means inhibition above about 30%; inconclusive means no clear call, values can overlap the other calls; inactive means below that.

Results for Cc1nc(N/N=C/c2ccc(O)cc2O)cc(N2CCOCC2)n1 ?
GDH-TPI inh: 64*; BoNT F protease: -23; Anthrax LF inh2: -4; Autofluor counter: 3363; BoNT A protease: -1; FBA Mtb inh: -1

How did Oc1ccccc1-c1n[nH]c(-c2ccccc2O)n1 do in these assays?
GDH-TPI inh: 11; BoNT F protease: 5; Anthrax LF inh2: 2; Autofluor counter: 4299; BoNT A protease: 0; FBA Mtb inh: 11

What do the screens show for `Cc1ccc(C(=O)Nc2nc(-c3ccccn3)cs2)s1`?
GDH-TPI inh: 7; BoNT F protease: -8; Anthrax LF inh2: 2; Autofluor counter: 4050; BoNT A protease: 0; FBA Mtb inh: 6

What do the screens show for `Cn1nc(Oc2ncc(C(F)(F)F)cc2Cl)cc1C(F)(F)F`?
GDH-TPI inh: -1; BoNT F protease: -4; Anthrax LF inh2: 3; Autofluor counter: 3322; BoNT A protease: 0; FBA Mtb inh: -1

What do the screens show for `COc1ccc(/C=C/C=C2\NC(=S)NC2=O)cc1`?
GDH-TPI inh: 5; BoNT F protease: 5; Anthrax LF inh2: 0; Autofluor counter: 3443; BoNT A protease: 22; FBA Mtb inh: 4

What do the screens show for `Cc1ccc(OCC(=O)N/N=C/c2cc([N+](=O)[O-])ccc2N2CCCCC2)cc1`?
GDH-TPI inh: 12; BoNT F protease: 0; Anthrax LF inh2: 1; Autofluor counter: 7648; BoNT A protease: 0; FBA Mtb inh: -1

How did CCCS(=O)(=O)NC(=O)C1(C)CCCN(C(=O)c2ccccc2OC(F)(F)F)C1 (stereo not drawn) do in these assays?
GDH-TPI inh: 14; BoNT F protease: -1; Anthrax LF inh2: -4; Autofluor counter: 2876; BoNT A protease: 0; FBA Mtb inh: 9

What do the screens show for `Cc1cc(=O)oc2cc(OC(=O)c3nn(C(C)C)c(=O)c4ccccc34)ccc12`?
GDH-TPI inh: 14; BoNT F protease: -3; Anthrax LF inh2: 0; Autofluor counter: 2561; BoNT A protease: 0; FBA Mtb inh: active

How did CN(C)S(=O)(=O)c1ccc(C(=O)NCCOc2ccc(F)cc2)cc1 do in these assays?
GDH-TPI inh: -9; BoNT F protease: -7; Anthrax LF inh2: -3; Autofluor counter: 24248*; BoNT A protease: -5; FBA Mtb inh: -1

How did CC(N=Cc1cccc(O)c1O)c1ccccc1 (stereo not drawn) do in these assays?
GDH-TPI inh: -4; BoNT F protease: -1; Anthrax LF inh2: 2; Autofluor counter: 22938*; BoNT A protease: 0; FBA Mtb inh: 0

Results for CCOC(=O)c1c(CN2CCOCC2)oc2ccc(OC)cc12 ?
GDH-TPI inh: -2; BoNT F protease: -5; Anthrax LF inh2: 0; Autofluor counter: 21090*; BoNT A protease: inconclusive; FBA Mtb inh: 4

How did CCOC(=O)CSc1nnc(NC(=O)c2cccc(S(=O)(=O)N3CCCCCC3)c2)s1 do in these assays?
GDH-TPI inh: 5; BoNT F protease: 0; Anthrax LF inh2: -1; Autofluor counter: 24044*; BoNT A protease: 0; FBA Mtb inh: 0

How did Oc1cccc(C=NNc2ccccn2)c1 do in these assays?
GDH-TPI inh: 14; BoNT F protease: -11; Anthrax LF inh2: -1; Autofluor counter: 3728; BoNT A protease: 0; FBA Mtb inh: -2

What do the screens show for `Cc1ccc(C(=O)NC(Cc2c[nH]c3ccccc23)C(=O)O)cc1` (stereo not drawn)?
GDH-TPI inh: 10; BoNT F protease: 0; Anthrax LF inh2: -2; Autofluor counter: 20051*; BoNT A protease: inconclusive; FBA Mtb inh: -2

Results for O=[N+]([O-])c1ccc(N2CCN(S(=O)(=O)c3ccc(Cl)cc3)CC2)cc1NCC1CCCO1 (stereo not drawn) ?
GDH-TPI inh: 3; BoNT F protease: -5; Anthrax LF inh2: -5; Autofluor counter: 16643*; BoNT A protease: -2; FBA Mtb inh: -1

Results for COc1cccc(-c2nnc(SCc3cccnc3)o2)c1 ?
GDH-TPI inh: 10; BoNT F protease: -7; Anthrax LF inh2: -2; Autofluor counter: 17724*; BoNT A protease: -3; FBA Mtb inh: 0

What do the screens show for `O=C(NCCN1CCCCC1)Nc1ccccc1`?
GDH-TPI inh: 1; BoNT F protease: -9; Anthrax LF inh2: 1; Autofluor counter: 24890*; BoNT A protease: -3; FBA Mtb inh: 0

Results for CCN1CCCC1CNCc1cc(OC)c(OC)c(OC)c1 (stereo not drawn) ?
GDH-TPI inh: 10; BoNT F protease: -6; Anthrax LF inh2: 0; Autofluor counter: 24874*; BoNT A protease: -4; FBA Mtb inh: 0

How did O=C(NC(=S)NC12CC3CC(CC(C3)C1)C2)c1ccc(F)cc1 do in these assays?
GDH-TPI inh: -2; BoNT F protease: -8; Anthrax LF inh2: 3; Autofluor counter: 3793; BoNT A protease: 0; FBA Mtb inh: 3

What do the screens show for `CCC(Sc1nc2sc(C(=O)OC)c(C)c2c(=O)n1N)C(=O)N(CC)CC` (stereo not drawn)?
GDH-TPI inh: 6; BoNT F protease: 1; Anthrax LF inh2: -6; Autofluor counter: 21202*; BoNT A protease: 2; FBA Mtb inh: -1

Results for CS(=O)(=O)N(CC(=O)Nc1ccccc1C(=O)NCc1ccco1)c1ccc2c(c1)OCCO2 ?
GDH-TPI inh: 5; BoNT F protease: -4; Anthrax LF inh2: -2; Autofluor counter: 23961*; BoNT A protease: -1; FBA Mtb inh: 1

How did CC(=O)Nc1ccc(S(=O)(=O)Nc2nc3ccccc3nc2Cl)cc1 do in these assays?
GDH-TPI inh: -3; BoNT F protease: 8; Anthrax LF inh2: 4; Autofluor counter: 3707; BoNT A protease: -1; FBA Mtb inh: -1

Results for CC(c1ccc(F)cc1)n1cc(C(=O)NCCN(C)C)nn1 (stereo not drawn) ?
GDH-TPI inh: -3; BoNT F protease: -3; Anthrax LF inh2: -3; Autofluor counter: 2502; BoNT A protease: -1; FBA Mtb inh: 1

How did CCN(CC)CCCNC(=O)/C(=C\c1cccn1C)NC(=O)c1cccs1 do in these assays?
GDH-TPI inh: 35*; BoNT F protease: 1; Anthrax LF inh2: 1; Autofluor counter: 2501; BoNT A protease: 0; FBA Mtb inh: 2

How did Cc1ccc(S(=O)(=O)c2c(C)cc(C)[nH]c2=O)c(C)c1 do in these assays?
GDH-TPI inh: 11; BoNT F protease: -2; Anthrax LF inh2: 4; Autofluor counter: 2905; BoNT A protease: 0; FBA Mtb inh: 4

How did CNC(=O)C[C@@H]1C(=O)N(c2ccc(OC)cc2)CC1(C)C do in these assays?
GDH-TPI inh: 0; BoNT F protease: -8; Anthrax LF inh2: -4; Autofluor counter: 3031; BoNT A protease: -1; FBA Mtb inh: 0

How did COCCCn1c(=O)c2ccccc2n(CC(=O)NCCC2=CCCCC2)c1=O do in these assays?
GDH-TPI inh: -3; BoNT F protease: 1; Anthrax LF inh2: 0; Autofluor counter: 4946; BoNT A protease: 3; FBA Mtb inh: 1

How did CCN(CC(=O)NCc1ccc(F)cc1)C(=O)c1cccc(S(=O)(=O)N(C)c2ccc(OC)cc2)c1 do in these assays?
GDH-TPI inh: -3; BoNT F protease: -4; Anthrax LF inh2: -11; Autofluor counter: 3543; BoNT A protease: 0; FBA Mtb inh: -1

Source: PubChem (several laboratories)
